This note sets out measurements from PMC7862700, “An all-to-all approach to the identification of sequence-specific readers for epigenetic DNA modifications on cytosine”.

Common to all, as to test: DAPPL (digital affinity profiling via proximity ligation, sequencing); 10 mM Tris-HCl pH 7.5, 50 mM NaCl, 1 mM DTT, 4% glycerol, room temperature, 30 min; GST-TFs on glutathione beads, 16-mer random dsDNA library, 0.1% formaldehyde crosslink after washing; high values mean tight binding
Test [1] concerns the target T1, FLI1 (Homo sapiens, UniProt Q01543 1-452).
T1 sequence: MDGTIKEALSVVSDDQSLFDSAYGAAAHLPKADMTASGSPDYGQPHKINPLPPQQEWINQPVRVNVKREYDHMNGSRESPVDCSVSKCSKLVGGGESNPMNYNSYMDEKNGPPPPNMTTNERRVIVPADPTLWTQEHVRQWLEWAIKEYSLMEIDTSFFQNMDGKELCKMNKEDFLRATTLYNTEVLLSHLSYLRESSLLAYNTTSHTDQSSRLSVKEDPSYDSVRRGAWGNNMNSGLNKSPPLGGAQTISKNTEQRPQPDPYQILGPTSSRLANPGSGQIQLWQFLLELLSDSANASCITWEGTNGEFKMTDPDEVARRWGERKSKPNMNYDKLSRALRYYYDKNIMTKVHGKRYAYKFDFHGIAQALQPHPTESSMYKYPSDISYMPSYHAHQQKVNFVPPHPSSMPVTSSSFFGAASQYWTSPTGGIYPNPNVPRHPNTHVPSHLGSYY
As to conditions: protein: recombinant; tags: N-terminal GST; dsDNA, one strand shown. The method, boiled down: (§1)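 Beads coated with glutathione captured GST-fused human transcription factors that had been expressed in yeast, and the factors were then given DNA barcodes and pooled with a tag-only sample. The pools were incubated with 200 nmole of a random double-stranded 16-mer DNA library in Tris/NaCl/DTT/glycerol buffer for 30 min at room temperature, washed, crosslinked with 0.1% formaldehyde and proximity-ligated with BsaI/T4 ligase at 37 °C for 1 h. PCR amplification and Illumina NextSeq500 sequencing came last. Binding signal is each hexamer's read frequency for a factor divided by its frequency for the tag-only sample.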

Test [2] has as its target T2, GABPA (Homo sapiens, UniProt Q06546 1-454).
T2 sequence: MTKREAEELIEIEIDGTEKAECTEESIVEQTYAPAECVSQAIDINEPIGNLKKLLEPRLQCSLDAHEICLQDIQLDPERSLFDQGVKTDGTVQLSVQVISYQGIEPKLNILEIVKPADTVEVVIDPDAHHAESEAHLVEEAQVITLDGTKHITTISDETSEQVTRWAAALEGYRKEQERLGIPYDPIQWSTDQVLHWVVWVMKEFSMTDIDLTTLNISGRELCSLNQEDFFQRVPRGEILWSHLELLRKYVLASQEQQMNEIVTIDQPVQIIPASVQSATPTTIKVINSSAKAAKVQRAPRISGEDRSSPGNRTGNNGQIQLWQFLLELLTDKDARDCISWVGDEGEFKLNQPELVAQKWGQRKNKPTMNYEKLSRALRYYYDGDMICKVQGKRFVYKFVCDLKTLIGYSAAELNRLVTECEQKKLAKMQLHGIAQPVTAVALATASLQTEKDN
As to conditions: protein: recombinant; tags: N-terminal GST; dsDNA, one strand shown. The method, boiled down: as §1

In test [3] the target is T3, ERG (Homo sapiens, UniProt P11308 1-479).
T3 sequence: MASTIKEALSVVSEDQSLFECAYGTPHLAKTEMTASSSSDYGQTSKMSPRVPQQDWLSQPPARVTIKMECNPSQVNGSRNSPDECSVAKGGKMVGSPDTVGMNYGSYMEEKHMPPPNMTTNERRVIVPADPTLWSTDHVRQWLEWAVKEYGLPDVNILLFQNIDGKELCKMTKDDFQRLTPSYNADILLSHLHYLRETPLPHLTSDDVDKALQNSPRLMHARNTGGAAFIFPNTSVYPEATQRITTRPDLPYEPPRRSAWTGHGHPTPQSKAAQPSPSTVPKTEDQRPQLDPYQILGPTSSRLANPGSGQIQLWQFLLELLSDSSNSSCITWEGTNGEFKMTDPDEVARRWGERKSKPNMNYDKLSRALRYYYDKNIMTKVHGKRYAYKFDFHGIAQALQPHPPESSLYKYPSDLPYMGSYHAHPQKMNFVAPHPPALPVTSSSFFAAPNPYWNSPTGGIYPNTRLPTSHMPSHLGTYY
As to conditions: protein: recombinant; tags: N-terminal GST; dsDNA, one strand shown. The method, boiled down: as §1

The target of test [4] is ELF1 (Homo sapiens, UniProt P32519 1-619). As to conditions: protein: recombinant; tags: N-terminal GST; dsDNA, one strand shown. The method, boiled down:
as §1

For test [5], the target named is T4, EHF (Homo sapiens, UniProt Q9NZC4 1-300).
T4 sequence: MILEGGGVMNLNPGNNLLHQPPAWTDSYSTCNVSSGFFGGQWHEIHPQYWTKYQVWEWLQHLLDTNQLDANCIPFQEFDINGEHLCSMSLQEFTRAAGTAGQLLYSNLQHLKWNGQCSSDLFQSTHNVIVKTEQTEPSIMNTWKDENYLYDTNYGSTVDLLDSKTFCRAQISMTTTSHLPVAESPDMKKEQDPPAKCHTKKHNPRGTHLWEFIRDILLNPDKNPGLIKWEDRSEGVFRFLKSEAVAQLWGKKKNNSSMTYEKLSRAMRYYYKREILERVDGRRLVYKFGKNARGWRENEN
As to conditions: protein: recombinant; tags: N-terminal GST; dsDNA, one strand shown. The method, boiled down:
as §1

Test [6] concerns the target SPI1 (Homo sapiens, UniProt P17947 1-270). As to conditions: protein: recombinant; tags: N-terminal GST; dsDNA, one strand shown. The method, boiled down:
as §1

Test [7] concerns the target SPIB (Homo sapiens, UniProt Q01892 1-262). As to conditions: protein: recombinant; tags: N-terminal GST; dsDNA, one strand shown. The method, boiled down: as §1
The target in test [8] is T5, FEV (Homo sapiens, UniProt Q99581 1-238).
T5 sequence: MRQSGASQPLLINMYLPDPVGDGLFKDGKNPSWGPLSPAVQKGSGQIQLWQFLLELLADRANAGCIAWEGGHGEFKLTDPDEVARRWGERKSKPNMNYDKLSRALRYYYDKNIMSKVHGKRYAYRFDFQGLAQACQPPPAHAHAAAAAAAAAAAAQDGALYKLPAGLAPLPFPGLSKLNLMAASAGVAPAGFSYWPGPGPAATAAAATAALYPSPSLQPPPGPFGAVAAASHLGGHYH
As to conditions: protein: recombinant; tags: N-terminal GST; dsDNA, one strand shown. The method, boiled down: as §1

In test [9] the target is ETV5 (Homo sapiens, UniProt P41161 1-510). As to conditions: protein: recombinant; tags: N-terminal GST; dsDNA, one strand shown. The method, boiled down:
as §1

Test [10] concerns the target HSF1 (Homo sapiens, UniProt Q00613 1-529). As to conditions: protein: recombinant; tags: N-terminal GST; chain copies: 3; dsDNA, one strand shown. The method, boiled down: as §1
In test [11] the target is T6, SPIC (Homo sapiens, UniProt Q8N5J4 1-248).
T6 sequence: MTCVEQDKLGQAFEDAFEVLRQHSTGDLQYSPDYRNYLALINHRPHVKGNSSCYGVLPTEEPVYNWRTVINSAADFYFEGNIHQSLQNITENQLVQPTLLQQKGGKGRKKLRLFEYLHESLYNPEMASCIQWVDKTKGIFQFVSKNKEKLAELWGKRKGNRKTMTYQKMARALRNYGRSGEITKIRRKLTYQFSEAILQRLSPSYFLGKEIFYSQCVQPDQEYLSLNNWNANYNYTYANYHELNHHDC
As to conditions: protein: recombinant; tags: N-terminal GST; dsDNA, one strand shown. The method, boiled down: as §1

For test [12], the target named is ELF4 (Homo sapiens, UniProt Q99607 1-663). As to conditions: protein: recombinant; tags: N-terminal GST; dsDNA, one strand shown. The method, boiled down: as §1
ELF4, sequence (Q99607 whole entry): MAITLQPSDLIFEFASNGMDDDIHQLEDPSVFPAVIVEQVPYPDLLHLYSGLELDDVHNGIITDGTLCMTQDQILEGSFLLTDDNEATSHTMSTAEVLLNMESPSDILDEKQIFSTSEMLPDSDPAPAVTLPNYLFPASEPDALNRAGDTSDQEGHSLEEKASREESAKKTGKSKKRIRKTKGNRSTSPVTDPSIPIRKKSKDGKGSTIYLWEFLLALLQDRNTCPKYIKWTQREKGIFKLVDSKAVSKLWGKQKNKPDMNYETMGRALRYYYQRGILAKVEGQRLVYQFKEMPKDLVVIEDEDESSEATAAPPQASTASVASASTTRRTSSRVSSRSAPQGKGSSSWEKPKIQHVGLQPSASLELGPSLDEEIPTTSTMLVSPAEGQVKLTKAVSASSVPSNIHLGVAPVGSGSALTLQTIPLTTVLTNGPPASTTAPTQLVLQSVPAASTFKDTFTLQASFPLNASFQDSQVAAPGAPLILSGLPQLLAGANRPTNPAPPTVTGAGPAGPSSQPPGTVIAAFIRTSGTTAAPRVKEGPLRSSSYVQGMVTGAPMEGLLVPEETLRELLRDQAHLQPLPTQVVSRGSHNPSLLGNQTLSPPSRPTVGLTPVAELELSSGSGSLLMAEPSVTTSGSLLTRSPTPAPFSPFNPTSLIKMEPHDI
The target of test [13] is T7, ELK4 (Homo sapiens, UniProt P28324-2 1-405).
T7 sequence: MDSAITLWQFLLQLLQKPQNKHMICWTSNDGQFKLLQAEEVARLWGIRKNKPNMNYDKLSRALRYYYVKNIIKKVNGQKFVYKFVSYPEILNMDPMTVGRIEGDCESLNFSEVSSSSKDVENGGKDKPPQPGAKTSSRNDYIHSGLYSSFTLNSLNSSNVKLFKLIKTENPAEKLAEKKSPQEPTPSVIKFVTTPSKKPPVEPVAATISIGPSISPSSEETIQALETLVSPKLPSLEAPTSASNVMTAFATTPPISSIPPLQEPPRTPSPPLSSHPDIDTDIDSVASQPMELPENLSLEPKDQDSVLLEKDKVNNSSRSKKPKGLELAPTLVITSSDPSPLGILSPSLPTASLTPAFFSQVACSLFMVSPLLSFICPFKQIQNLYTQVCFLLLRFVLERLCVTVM
As to conditions: protein: recombinant; tags: N-terminal GST; dsDNA, one strand shown. The method, boiled down: as §1

Test [14] has as its target T8, ETV2 (Homo sapiens, UniProt O00321 1-342).
T8 sequence: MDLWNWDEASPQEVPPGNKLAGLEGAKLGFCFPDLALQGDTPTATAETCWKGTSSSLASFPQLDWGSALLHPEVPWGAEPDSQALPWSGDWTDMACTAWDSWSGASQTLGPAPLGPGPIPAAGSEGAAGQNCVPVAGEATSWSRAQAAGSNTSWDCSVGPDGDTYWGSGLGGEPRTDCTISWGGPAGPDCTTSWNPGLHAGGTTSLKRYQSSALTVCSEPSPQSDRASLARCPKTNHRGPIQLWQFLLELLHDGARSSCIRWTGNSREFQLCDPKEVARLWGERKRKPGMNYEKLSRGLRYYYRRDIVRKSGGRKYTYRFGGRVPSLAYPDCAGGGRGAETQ
As to conditions: protein: recombinant; tags: N-terminal GST; dsDNA, one strand shown. The method, boiled down:
as §1

The target in test [15] is T9, ELF3 (Homo sapiens, UniProt P78545 1-371).
T9 sequence: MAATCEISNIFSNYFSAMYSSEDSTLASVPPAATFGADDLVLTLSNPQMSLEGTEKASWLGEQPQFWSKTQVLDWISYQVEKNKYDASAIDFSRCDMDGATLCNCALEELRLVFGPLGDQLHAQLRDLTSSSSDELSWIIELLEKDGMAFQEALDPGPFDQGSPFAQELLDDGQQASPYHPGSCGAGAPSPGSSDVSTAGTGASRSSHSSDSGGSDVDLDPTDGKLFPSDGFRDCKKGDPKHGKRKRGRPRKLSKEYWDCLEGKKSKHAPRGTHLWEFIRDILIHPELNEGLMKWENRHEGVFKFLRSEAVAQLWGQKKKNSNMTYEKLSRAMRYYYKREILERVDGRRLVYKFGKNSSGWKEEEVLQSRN
As to conditions: protein: recombinant; tags: N-terminal GST; dsDNA, one strand shown. The method, boiled down: as §1

The target in test [16] is CRX (Homo sapiens, UniProt O43186 1-299). As to conditions: protein: recombinant; tags: N-terminal GST; dsDNA, one strand shown. The method, boiled down:
as §1

Test [17] has as its target ETV1 (Homo sapiens, UniProt P50549 1-477). As to conditions: protein: recombinant; tags: N-terminal GST; dsDNA, one strand shown. The method, boiled down: as §1

ELF1, sequence (P32519 whole entry): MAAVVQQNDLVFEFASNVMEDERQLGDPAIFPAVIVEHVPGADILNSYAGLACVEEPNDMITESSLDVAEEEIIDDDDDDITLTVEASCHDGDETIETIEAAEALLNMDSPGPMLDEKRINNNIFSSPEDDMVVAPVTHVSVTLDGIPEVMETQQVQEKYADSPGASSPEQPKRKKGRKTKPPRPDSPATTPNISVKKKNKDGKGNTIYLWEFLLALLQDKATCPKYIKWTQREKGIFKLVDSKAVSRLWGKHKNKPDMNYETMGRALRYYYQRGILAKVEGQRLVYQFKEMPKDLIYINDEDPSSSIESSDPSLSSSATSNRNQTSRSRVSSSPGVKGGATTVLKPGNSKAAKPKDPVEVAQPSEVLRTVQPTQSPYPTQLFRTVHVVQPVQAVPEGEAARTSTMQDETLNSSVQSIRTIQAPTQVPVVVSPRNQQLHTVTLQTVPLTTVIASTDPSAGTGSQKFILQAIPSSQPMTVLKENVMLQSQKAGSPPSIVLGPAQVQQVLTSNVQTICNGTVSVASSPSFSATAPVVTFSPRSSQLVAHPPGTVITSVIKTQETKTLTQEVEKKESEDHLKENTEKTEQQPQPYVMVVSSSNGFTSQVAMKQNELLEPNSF
CRX, sequence (O43186 whole entry): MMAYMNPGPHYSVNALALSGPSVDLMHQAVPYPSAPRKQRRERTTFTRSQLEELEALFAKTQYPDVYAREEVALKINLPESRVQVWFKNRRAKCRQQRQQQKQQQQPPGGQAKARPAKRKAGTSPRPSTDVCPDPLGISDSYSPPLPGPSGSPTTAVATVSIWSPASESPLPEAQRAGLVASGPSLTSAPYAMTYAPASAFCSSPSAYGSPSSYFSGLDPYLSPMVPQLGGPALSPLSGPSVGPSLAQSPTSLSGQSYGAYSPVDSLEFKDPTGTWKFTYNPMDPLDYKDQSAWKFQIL
ETV1, sequence (P50549 whole entry): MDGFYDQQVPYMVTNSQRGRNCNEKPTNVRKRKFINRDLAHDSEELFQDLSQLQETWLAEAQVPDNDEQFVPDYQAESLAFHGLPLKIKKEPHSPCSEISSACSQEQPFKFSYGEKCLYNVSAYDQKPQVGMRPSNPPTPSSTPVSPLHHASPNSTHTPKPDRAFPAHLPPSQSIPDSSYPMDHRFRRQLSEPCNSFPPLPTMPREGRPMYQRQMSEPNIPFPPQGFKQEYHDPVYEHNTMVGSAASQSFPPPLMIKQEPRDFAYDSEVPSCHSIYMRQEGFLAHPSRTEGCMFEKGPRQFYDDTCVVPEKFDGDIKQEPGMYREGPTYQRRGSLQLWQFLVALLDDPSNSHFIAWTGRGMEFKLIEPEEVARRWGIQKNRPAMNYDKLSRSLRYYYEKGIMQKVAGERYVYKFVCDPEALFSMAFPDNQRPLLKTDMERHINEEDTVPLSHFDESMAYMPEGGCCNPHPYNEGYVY
ETV5, sequence (P41161 whole entry): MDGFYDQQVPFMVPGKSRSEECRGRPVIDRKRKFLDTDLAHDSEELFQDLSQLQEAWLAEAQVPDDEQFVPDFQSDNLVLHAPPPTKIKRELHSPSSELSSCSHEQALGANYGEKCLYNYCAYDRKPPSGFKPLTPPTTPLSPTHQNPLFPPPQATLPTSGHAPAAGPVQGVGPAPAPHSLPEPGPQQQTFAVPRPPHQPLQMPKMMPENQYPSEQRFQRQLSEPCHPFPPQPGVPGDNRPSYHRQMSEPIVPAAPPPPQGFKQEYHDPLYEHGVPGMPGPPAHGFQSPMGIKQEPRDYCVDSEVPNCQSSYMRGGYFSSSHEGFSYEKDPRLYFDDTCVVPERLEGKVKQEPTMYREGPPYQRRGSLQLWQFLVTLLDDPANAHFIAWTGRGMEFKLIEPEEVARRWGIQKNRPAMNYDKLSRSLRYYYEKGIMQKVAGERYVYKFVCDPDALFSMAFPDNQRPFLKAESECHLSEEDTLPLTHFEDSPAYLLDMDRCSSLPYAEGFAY
SPIB, sequence (Q01892 whole entry): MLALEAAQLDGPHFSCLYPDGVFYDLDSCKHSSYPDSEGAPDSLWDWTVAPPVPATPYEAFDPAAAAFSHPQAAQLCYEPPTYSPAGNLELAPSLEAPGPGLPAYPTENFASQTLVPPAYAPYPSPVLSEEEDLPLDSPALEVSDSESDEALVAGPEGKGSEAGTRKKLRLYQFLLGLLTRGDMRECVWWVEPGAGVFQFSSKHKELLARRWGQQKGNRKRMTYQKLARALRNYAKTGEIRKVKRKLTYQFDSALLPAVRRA
HSF1, sequence (Q00613 whole entry): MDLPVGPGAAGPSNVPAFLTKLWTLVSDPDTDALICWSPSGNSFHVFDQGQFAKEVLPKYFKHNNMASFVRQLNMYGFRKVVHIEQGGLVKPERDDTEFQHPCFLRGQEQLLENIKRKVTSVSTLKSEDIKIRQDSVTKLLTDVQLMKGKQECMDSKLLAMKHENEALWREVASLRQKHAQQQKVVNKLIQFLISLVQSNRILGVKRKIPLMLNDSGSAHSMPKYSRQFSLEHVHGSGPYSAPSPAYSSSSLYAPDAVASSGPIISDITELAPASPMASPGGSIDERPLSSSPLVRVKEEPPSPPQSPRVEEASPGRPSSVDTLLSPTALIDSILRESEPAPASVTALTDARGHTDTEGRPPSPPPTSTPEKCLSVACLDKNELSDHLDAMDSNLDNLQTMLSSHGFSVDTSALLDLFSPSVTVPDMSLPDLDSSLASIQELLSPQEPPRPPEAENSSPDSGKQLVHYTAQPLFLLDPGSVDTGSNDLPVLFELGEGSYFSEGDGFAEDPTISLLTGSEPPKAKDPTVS

GTGGCT: the binding signal in test [1] is 1.23 fold enrichment (6-mer frequency, TF over GST control); in test [2] it was 1.27 fold enrichment (6-mer frequency, TF over GST control); in test [3], 1.19 fold enrichment (6-mer frequency, TF over GST control); in test [4], 1.11 fold enrichment (6-mer frequency, TF over GST control); in test [5], 1.22 fold enrichment (6-mer frequency, TF over GST control); in test [6] it was 1.3 fold enrichment (6-mer frequency, TF over GST control). In addition, the binding signal in test [7] was 1.18 fold enrichment (6-mer frequency, TF over GST control); in test [8], 1.19 fold enrichment (6-mer frequency, TF over GST control); in test [9], 1.13 fold enrichment (6-mer frequency, TF over GST control); in test [10], 1.05 fold enrichment (6-mer frequency, TF over GST control); in test [11] it was 1.23 fold enrichment (6-mer frequency, TF over GST control); in [12] it was 1.1 fold enrichment (6-mer frequency, TF over GST control). Moreover, the binding signal in [13] was 1.31 fold enrichment (6-mer frequency, TF over GST control); in [14], 1.17 fold enrichment (6-mer frequency, TF over GST control); in test [15], 1.26 fold enrichment (6-mer frequency, TF over GST control); in test [16] it was 1.18 fold enrichment (6-mer frequency, TF over GST control); in [17] it was 1.19 fold enrichment (6-mer frequency, TF over GST control).
